# The whole screen tested about 310,000 compounds, of which about 14,000 (4.5%) showed an effect of 50% or more. The effect is printed as a negative number. What follows is part of a selection rich in strong results, with near analogues and random picks from the rest.
# Biological target: human ether-à-go-go-related gene (hERG) potassium channel (human, UniProt Q12809)
# Assay: primary screen, population patch clamp on CHO cells stably expressing hERG; higher = less effect of the substance
# 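Also: peak tail current of the secondary pulse compared with the same well before compound.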
# Chain of human ether-à-go-go-related gene (hERG) potassium channel (Q12809 whole entry, looked up): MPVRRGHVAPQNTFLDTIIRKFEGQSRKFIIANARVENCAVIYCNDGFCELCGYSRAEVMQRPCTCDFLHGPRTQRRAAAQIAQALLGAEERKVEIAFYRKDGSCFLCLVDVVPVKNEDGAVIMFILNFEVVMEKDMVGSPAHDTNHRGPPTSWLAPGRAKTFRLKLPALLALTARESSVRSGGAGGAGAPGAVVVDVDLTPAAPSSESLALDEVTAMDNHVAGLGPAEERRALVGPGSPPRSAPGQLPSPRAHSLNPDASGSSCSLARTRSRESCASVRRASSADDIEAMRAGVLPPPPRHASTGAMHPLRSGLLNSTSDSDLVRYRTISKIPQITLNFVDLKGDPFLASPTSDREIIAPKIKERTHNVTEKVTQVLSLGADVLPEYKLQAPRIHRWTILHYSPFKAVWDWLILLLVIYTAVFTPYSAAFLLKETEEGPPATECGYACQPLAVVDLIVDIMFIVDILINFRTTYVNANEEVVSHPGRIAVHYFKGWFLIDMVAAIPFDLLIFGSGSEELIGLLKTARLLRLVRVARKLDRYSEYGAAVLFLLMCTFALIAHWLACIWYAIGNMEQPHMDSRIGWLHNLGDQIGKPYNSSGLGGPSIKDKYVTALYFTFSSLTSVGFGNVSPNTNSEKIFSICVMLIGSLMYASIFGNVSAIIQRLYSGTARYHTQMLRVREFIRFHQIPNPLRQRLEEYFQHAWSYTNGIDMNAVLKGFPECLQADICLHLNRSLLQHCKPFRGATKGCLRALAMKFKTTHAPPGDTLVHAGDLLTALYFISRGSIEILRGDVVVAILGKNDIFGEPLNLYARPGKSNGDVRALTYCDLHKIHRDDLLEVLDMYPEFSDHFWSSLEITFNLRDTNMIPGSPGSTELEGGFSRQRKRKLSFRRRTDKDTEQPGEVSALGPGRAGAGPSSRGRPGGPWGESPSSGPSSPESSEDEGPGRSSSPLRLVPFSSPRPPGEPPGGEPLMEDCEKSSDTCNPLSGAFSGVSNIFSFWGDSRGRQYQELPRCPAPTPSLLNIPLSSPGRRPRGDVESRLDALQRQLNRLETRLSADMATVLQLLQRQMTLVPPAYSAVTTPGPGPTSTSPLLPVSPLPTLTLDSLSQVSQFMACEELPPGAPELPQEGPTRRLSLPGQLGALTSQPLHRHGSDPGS
row,SMILES,"hERG current change (%, negative = inhibition) at 10uM [%]"
1,COc1ccc(-c2cc(C(F)(F)F)n3nc(C(=O)NCCCn4ccnc4)cc3n2)cc1,-41
2,CCOC(=O)C1CCN(C(=O)C2CCN(c3nc4ccc(OC)cc4s3)CC2)CC1,-67.6
3,COc1ccc(OCC(O)CN2CCc3ccccc3C2)cc1.Cl (stereo not shown),-33.1
4,COc1nc(-c2ccc(Cl)cc2)nnc1C,2.25
5,CCc1noc(C)c1C(=O)Nc1cc(S(=O)(=O)N2CCOCC2)ccc1OC(C)C,-45.1
6,Cl.O=C(/C=C/c1ccc(Br)o1)NCCCN1CCOCC1,7.91
7,Cc1cc(C(=O)Nc2c(F)cc(F)cc2Br)n(-c2ccccc2)n1,16
8,CSc1nc(-c2ccccc2)nc2c1COC(C)(C)C2,5.03
9,Nc1ccc(N=Nc2ccccc2)c2cccnc12,17.2
10,CCOc1ccc(N2CC(C(=O)NCc3ccccc3)CC2=O)cc1 (stereo not shown),-12.3
11,CCOCCCn1c(=NC(=O)c2cccs2)c(C#N)cc2c(=O)n3ccccc3nc21,-76.9
12,O=C(O)COc1cccc(/C=C2/SC(=S)N(Cc3ccccc3)C2=O)c1,0.27
13,Cc1sc2nc(CN3CCCCC3)nc(N3CCN(C(=O)c4ccco4)CC3)c2c1C,-75
14,Cc1ccc(S(=O)(=O)N(C)C)cc1NC(=S)NC(C)CCC(C)C (stereo not shown),-14
15,C/C=C(\C)CN1CCN(c2cc(C)ccc2C)CC1,6.08
16,C=C1CC[C@@]2(O)[C@H]3Cc4ccc(O)c5c4[C@@]2(CCN3CC2CC2)[C@H]1O5,-2.73
17,CCC(CC)COC(=O)C(C#N)c1nc2ccccc2nc1N1CCOCC1 (stereo not shown),-7.91
18,Cc1cc(C)n(-c2cc(N3CCN(C(=O)c4cccc(F)c4)CC3)ccc2[N+](=O)[O-])n1,-67.9
19,COc1ccc(C(=O)NCC(=O)N/N=C(C)\C=C\c2ccccc2)cc1OC,-19.3
20,CC1CCCCN1C(=O)CSc1nc2ccccc2[nH]1 (stereo not shown),25.8
21,COc1ccc(CNC(=O)c2cc(S(=O)(=O)N3CCCC3)cn2C)cc1,13.2
22,CCCc1nn(C)c(C(=O)Nc2ccc3ccccc3c2)c1Cl,8.62
23,Cc1cccc(N2CCN(Cc3cc(=O)n4ccsc4n3)CC2)c1C,-37.1
24,Cn1cccc1Cc1nnc(SCC(=O)NCCc2ccccc2)n1-c1ccc(F)cc1,-21.6

row,SMILES,"hERG current change (%, negative = inhibition) at 10uM [%]"
1,O=C(NNC(=O)c1csc(N2CCOCC2)n1)c1ccc(=O)[nH]c1,6.26
2,COC(=O)c1cccc(-c2ccc(/C=N/N3C(=O)C4C5C=CC(C6CC56)C4C3=O)o2)c1 (stereo not shown),-8.32
3,COc1ccc(C)cc1NC(=O)c1ccc2c(=O)n3c(nc2c1)CCCCC3,-42.5
4,Cc1cc(=O)n2[nH]c(C(F)(F)F)c(-c3ccccc3)c2n1,3.6
5,COc1ccc(NC(=O)CN(C)C(=O)c2cccc(S(=O)(=O)N3CCN(c4ccccc4)CC3)c2)cc1,-3.62
6,CN(c1ccc(OCC(=O)N2CCCCC2)cc1)S(=O)(=O)c1cccs1,-11.2
7,COc1cccc(CC(=O)OCC(=O)N2CCN(c3ccc(F)cc3)CC2)c1,-60.6
8,O=C1CNC(=O)/C1=C/c1ccc(Br)cc1,16.7
9,CCOc1ccccc1NC(=O)NC1CC2CCCC(C1)N2Cc1nnnn1CCc1ccccc1 (stereo not shown),-5.67
10,CCOC(=O)N1CCN(C(=O)c2ccc(C)c(S(=O)(=O)N3CCCCC3)c2)CC1,-46
11,CCN(C(=S)Nc1ccc(C(C)=O)cc1)C1CCCCC1,3.5
12,CCn1c(CNC(=O)c2ccccc2Br)nnc1SCC(=O)NC1=NCCS1,27.9
13,Br.Cc1ccc(C2=CSC3=NCCN23)c(C)c1,-26.8
14,COc1cc(C2C(C#N)=C(N)N(c3cccnc3)C3=C2C(=O)CCC3)ccc1O (stereo not shown),-12
15,COc1cc2c(cc1OC)CN(CCC(=O)c1ccc(Br)cc1)CC2,-66.9
16,CC(=O)Nc1ccc(N2C(=O)C3C4CC(=O)C(c5ccccc54)C3C2=O)cc1 (stereo not shown),7.32
17,COc1ccc(C(=O)Nc2ccc(N3CCN(C(C)=O)CC3)cc2)cc1[N+](=O)[O-],11.7
18,Br.CC(C)(C)c1ccc(C2=CSC3=NCCN23)cc1,-55.8
19,CC(C)C(=O)N1CCN(c2ccc(NC(=O)c3ccc4c(c3)OCCO4)cc2Cl)CC1,-15
20,COc1cc(NS(C)(=O)=O)c(OC)cc1NC(=O)c1ccccc1,-9.96
21,Cc1cc(C)cc(NC(=O)CN2CCCN(S(=O)(=O)c3ccc(Br)s3)CC2)c1,-6.01
22,CC(=O)n1cc([C@H]2C=C(C(=O)O)O[C@@H](OCCCCO)C2)c2ccccc21,0.0595
23,O=C1C2C(c3ccccc3)CC=CC2[C@H](c2ccc(C(F)(F)F)cc2)N1Cc1ccccc1 (stereo partly shown),-2.51
24,CC(C)(C)c1ccc(C(=O)N2CCN(CCNC(=O)C(=O)NCc3ccccc3)CC2)cc1,-57

row,SMILES,"hERG current change (%, negative = inhibition) at 10uM [%]"
1,O=C(CN1CCN(S(=O)(=O)N2CCCCCC2)CC1)Nc1ccc(Br)cc1,-74.3
2,CCc1noc(C)c1C(=O)N1CCOCC1,14.4
3,N=c1c(C(=O)NCC2CCCO2)cc2c(=O)n3ccccc3nc2n1Cc1ccc(Cl)cc1 (stereo not shown),-77.2
4,Br.Clc1ccc(C2=CSC3=NCCN23)cc1Cl,-48.2
5,O=C(NC1CC2CCCC(C1)N2Cc1ccccc1)c1ccc([N+](=O)[O-])cc1 (stereo not shown),-81
6,CCn1nc(C)c(CNC(=O)CC2C(=O)NCCN2CC(C)C)c1C (stereo not shown),11.7
7,COc1cc(OC)c(C(=O)NC2CCCCCC2)cc1OC,-3.27
8,CCOC(=O)N1CCN(C(=O)c2ccc(NS(C)(=O)=O)cc2)CC1,-5.65
9,Cc1cc(N2CCN(C)CC2)n2cc(-c3ccc(F)cc3)nc2n1,-87.6
10,O=C(Nc1ccccc1N1CCOCC1)c1ccc2c(c1)C(=O)N(Cc1ccncc1)C2=O,-58.8
11,Cc1nc2ccccn2c1C(=O)NC1CCCC1,16.2
12,COc1ccc(N(C)C(=O)CCS(=O)(=O)c2cccc3nonc23)c(OC)c1,1.11
13,CCN1CCN(Cc2ccc(NC(=O)c3cc(NC(=O)C(=O)c4c[nH]c5ccccc45)cc(OC)c3)cc2C(F)(F)F)CC1,8.1
14,O=C(CSCc1ccccc1)Nc1ccccc1,8.79
15,Cc1ccc(OCC(=O)N2CCN(Cc3ccc([N+](=O)[O-])cc3)CC2)cc1.O=C(O)C(=O)O,-81.2
16,O=C(Cc1c[nH]c2ccccc12)NCc1ccc2c(c1)OCO2,19.4
17,Cc1cc(N2CCOCC2)n2nc(-c3cccc(F)c3)cc2n1,0.119
18,Cc1ccc(CNC(=O)Cn2c([N+](=O)[O-])cnc2C)cc1,11.3
19,O=C(CSc1ccc(-c2ccco2)nn1)Nc1ccc(F)cc1F,-65.8
20,O=C(Cn1nnc(-c2ccccc2)n1)NNC(=O)c1ccc(Br)cc1,17.6
21,Cc1ccc(OCc2ccc(C(=O)Nc3ccc(S(N)(=O)=O)cc3)o2)cc1,12.4
22,O=C(CCC(=O)N1CCOc2ccc(Cl)cc21)NCCCN1CCC(Cc2ccccc2)CC1,-75
23,CCNCc1nc2cc(Cl)ccc2c(=O)[nH]1.Cl,4.64
24,COc1ccc(-c2cn3cccc(C)c3n2)cc1F,-61.7

row,SMILES,"hERG current change (%, negative = inhibition) at 10uM [%]"
1,Cc1ccc(-n2nnc3c(=O)n(CC(=O)NCc4ccccc4)cnc32)cc1,-15.5
2,Cc1ccc(C2=NN(CC(=O)NCc3ccccn3)C(=O)CC2)cc1,-11.6
3,Cc1cc(C(=O)N2CCCC(N3CCN(c4cccc(C(F)(F)F)c4)CC3)C2)no1 (stereo not shown),-2.14
4,CCn1c2ccccc2c2nnc(SCc3ccccc3)nc21,-3.61
5,Cl.Oc1ccc(C2=CCNCC2)cc1O,10.1
6,Cc1ccc2nc(Cl)c3cc(C(=O)N(CCN(C)C)Cc4ccco4)sc3c2c1,-39.8
7,Cc1cccc(-n2c(C)cc(C(=S)N3CCOCC3)c2C)c1C,-7.9
8,CCO[C@H]1OC(C(=O)NCc2ccccc2)=C[C@@H](C2CCCCC2)[C@@H]1CCCO,-19.8
9,COc1ccc(CCC(=O)NNC(=O)Nc2ccccc2Cl)cc1,4.25
10,Cc1cc(=O)oc2cc(OCCc3ccccc3)ccc12,-0.326
11,Cc1ccccc1-n1c(SCc2cc(=O)n3ccccc3n2)nc2[nH]ncc2c1=O,-35.2
12,Cc1ccc2nc(N(CCN(C)C)C(=O)C3=COCCO3)sc2c1.Cl,-44.1
13,CC1CCC(NC(=O)COC(=O)c2ccco2)CC1 (stereo not shown),7.07
14,CC(C)C(NC(=O)c1ccccc1Br)c1ccccc1 (stereo not shown),11.2
15,O=C(Cc1cccc2ccccc12)NC(NC(=S)Nc1ccccc1Cl)C(Cl)(Cl)Cl (stereo not shown),11.7
16,Cc1nc2cc(NCc3ccc(Cl)cc3)ccc2n1C,-70.6
17,COc1ccccc1CC(NC(C)=O)C(=O)NC1CCN(C(=O)Nc2ccccc2F)CC1 (stereo not shown),28.3
18,O=C(N1CCCCC1)N1CCN(S(=O)(=O)c2ccccc2)CC1,10.4
19,COc1cccc(NC(=O)CN(C)C(=O)c2cc(S(=O)(=O)N3CCCCC3)ccc2Cl)c1,-34.7
20,COc1ccc2nc(N(CCN(C)C)C(=O)/C=C/c3cccs3)sc2c1.Cl,-55.1
21,CCCCn1c(CN2CCN(c3ccc(F)cc3)CC2)nc2c1c(=O)n(C)c(=O)n2C,-25
22,CC(=O)Nc1cc(C(=O)O)ccc1S(=O)(=O)c1ccc(C)cc1,6.18

# Source: paper PMC4336329 (PLoS ONE, 2015)
